Reference: PubChem BioAssay
Activity calls are given as the source filed them. Unless noted, no rule for the calls is given here.

Columns and labels:
[1] = system: XIP peptide (Xip251-270) binding; assay: small-molecule binders of XIP peptide, primary screen, biochemical, small-molecule microarray, fluorescence 635/667 nm, 0.1 µg/mL protein (AID 1182); settings: fluorescent protein binding, 635 nm, higher = more signal, called active from +8 up or from −8 down
XIP peptide (Xip251-270) = assay: small-molecule binders of XIP peptide, primary screen, biochemical, small-molecule microarray, fluorescence 635/667 nm, 0.5 µg/mL protein (AID 1183); settings: small-molecule microarray binding, fluorescence 635 nm; higher = more signal
[2] = Plasmodium falciparum growth inhibition, primary screen, strain 3D7, DAPI fluorescence, 100 nL (AID 1184);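 also: parasites grown inside human red blood cells in medium with human serum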; settings: P. falciparum 3D7 growth, 3 d, higher = more signal
[3] = biological target: Homeobox protein Hox-A13 (Mus musculus) (UniProt Q62424); assay: inhibitors of HoxA13-DNA binding, primary screen, biochemical, fluorescence polarization, labeled oligonucleotide (AID 1185); settings: 15 min, higher = more signal, called active from +8 up or from −8 down
Homeobox protein Hox-A13 (Mus musculus), sequence (Q62424 whole entry, looked up): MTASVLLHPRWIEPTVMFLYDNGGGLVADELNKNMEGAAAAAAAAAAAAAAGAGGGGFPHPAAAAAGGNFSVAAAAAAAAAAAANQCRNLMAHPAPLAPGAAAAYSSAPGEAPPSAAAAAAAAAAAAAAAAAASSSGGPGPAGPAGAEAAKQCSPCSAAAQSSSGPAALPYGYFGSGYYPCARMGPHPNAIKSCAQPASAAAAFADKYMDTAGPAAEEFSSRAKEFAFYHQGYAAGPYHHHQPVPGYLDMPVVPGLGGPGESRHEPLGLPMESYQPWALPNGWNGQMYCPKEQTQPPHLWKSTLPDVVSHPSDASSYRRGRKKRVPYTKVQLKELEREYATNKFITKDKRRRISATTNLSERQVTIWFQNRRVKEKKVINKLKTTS

[4] = inhibitors of hydroxyurea-induced Chk1 phosphorylation, primary screen, imaging, HeLa, phospho-Chk1 antibody, percent positive cells (AID 1186); settings: hydroxyurea-induced phospho-Chk1 immunofluorescence imaging, higher = more signal
[5] = inhibitors of hydroxyurea-induced Chk1 phosphorylation, primary screen, imaging, HeLa, phospho-Chk1 nuclear intensity (AID 1187); settings: hydroxyurea-induced phospho-Chk1 immunofluorescence imaging, higher = more signal

SMILES | composite z-score [1] | composite z-score (XIP peptide (Xip251-270)) | z-score [2] | z-score [3] | z-score [4] | z-score [5]
CC(C)[Si](C#C[Si](C(C)C)(C(C)C)C(C)C)(O[C@H](C)c1cn(Cc2ccccc2)nn1)C(C)C | -0.0845 (inactive) | 0.0972 | 1.59 | -0.236 (inactive) | -0.175 (inactive) | -0.288 (inactive)
COCC(=C=CC[C@H](O)c1cccc(OCCO)c1)CCO | 1.15 (inactive) | 0.433 | 0.547 | -2.29 (inactive) | -0.0132 (inactive) | -0.479 (inactive)
C=CC[C@]1(C(N)=O)N=C(c2ccc(OCCCO)cc2)O[C@H]1c1ccccc1 | 0.672 (inactive) | 0.787 | -1.09 | -6.17 (inactive) | 0.344 (inactive) | 0.327 (inactive)
COc1ccc([Si](C)(C)[C@@H]2[C@@H](CCn3cc([C@H](O)c4ccccc4)nn3)O[C@]3(C(=O)N(Cc4cccc(N5CCC5=O)c4)c4ccccc43)[C@H]2C)cc1 | 0.863 (inactive) | 0.46 | -2.48 | -2.8 (inactive) | -0.529 (inactive) | -0.414 (inactive)
Cc1ccc(S[C@]2(C(=O)O)CC(=O)N(C(C)C)[C@@H]2c2ccc(CO)cc2)cc1 | 0.402 (inactive) | 0.216 | 0.252 | -0.292 (inactive) | -0.696 (inactive) | -0.558 (inactive)
[N-]=[N+]=Nc1ccccc1C[C@]1(C(=O)N2CCCCC2)COC(c2ccc(OCCCO)cc2)=N1 | 1.98 (inactive) | 0.204 | -2.29 | -6.17 (inactive) | 0.118 (inactive) | -0.232 (inactive)
C[N+](C)(C)CCCC[C@@H]1NC(=O)[C@H]2C[C@@H](C(=O)NCCCCCCNC(=O)CS)[C@@H](c3ccc(O)cc3)N2C1=O | 0.945 (inactive) | -0.502 | 0.0331 | -2.68 (inactive) | -0.888 (inactive) | -0.233 (inactive)
COC(=O)c1c(CC[C@@H](CO)NC(=O)N[C@@H](Cc2ccccc2)Cn2cc(-c3ccccn3)nn2)oc(C(=O)N2CCOCC2)c1C(=O)OC | 0.53 (inactive) | 0.0134 | -0.671 | -2.7 (inactive) | 0.101 (inactive) | 0.0064 (inactive)
CC(C)C(=C=CC[C@H](O)c1ccc(CO)o1)CCO | 0.352 (inactive) | 0.792 | 1.27 | -4.02 (inactive) | -0.301 (inactive) | -0.0779 (inactive)
CC1CC/C=C\[C@H]2OC34C=CCN(Cn5nnc6ccccc65)C(=O)[C@H]3N(CCCCCO)C(=O)[C@@H]4C2C(=O)O1 (some centres undefined) | -0.369 (inactive) | -0.745 | -0.585 | -3.77 (inactive) | -0.749 (inactive) | -0.2 (inactive)
COC(=O)[C@@]1(Cc2ccccc2)[C@H]2c3cc(C(=O)N(C)C)n(CCc4c[nH]c5ccc(O)cc45)c3C[C@H]2CN1C(=O)c1ccccc1 | 1.44 (inactive) | 0.818 | -1.59 | -5.16 (inactive) | -0.996 (inactive) | -0.844 (inactive)
C=CCN(Cc1ccccc1)C(=O)C(c1cccs1)N(C(=O)/C=C\C(=O)O)c1ccc(CCOCCO)cc1 (centres undefined) | -0.524 (inactive) | 0.625 | 0.155 | 0.12 (inactive) | -1.25 (inactive) | -0.565 (inactive)
COC(=O)C[C@H]1O[C@@H](CCc2ccccc2)[C@@H](C)[C@@H]1[Si](C)(C)c1ccc(OC)cc1 | -0.633 (inactive) | -0.919 | -1.63 | -4.56 (inactive) | 0.0465 (inactive) | 0.33 (inactive)
C=CCNC(=O)[C@@H]1[C@H]2C(=O)O[C@H](c3ccccc3)[C@H](c3ccccc3)N2[C@H](c2ccc(OCCO)cc2)[C@@]12C(=O)N(C(=O)OCCOC)c1ccc(C#CCNC(N)=O)cc12 | -0.121 (inactive) | 0.842 | -1.29 | -1.4 (inactive) | 0.111 (inactive) | 0.487 (inactive)
NC(=O)[C@@]1(Cc2ccccc2)N=C(c2ccc(OCCCO)cc2)O[C@H]1c1ccccc1 | 1.08 (inactive) | -0.41 | -0.689 | -5.07 (inactive) | -0.18 (inactive) | 0.135 (inactive)
CC(C)CN1C(=O)[C@@]2(c3ccc([N+](=O)[O-])cc3)CC(=O)N(C3CCCCC3)[C@@H]2c2ccc(CO)cc21 | -0.0685 (inactive) | -0.57 | -0.643 | -0.113 (inactive) | 0.0566 (inactive) | 0.558 (inactive)
CCCCN1CC=CC23O[C@@H]4/C=C\CCCOC(=O)C4[C@H]2C(=O)N(CCCO)[C@@H]3C1=O (some centres undefined) | 1.48 (inactive) | 0.737 | 0.651 | -5.29 (inactive) | 0.267 (inactive) | 0.576 (inactive)
C=CC[C@@]1(C(=O)N2CCCCC2)N=C(c2ccc(OCCCO)cc2)O[C@@H]1c1ccccc1CN=[N+]=[N-] | 0.274 (inactive) | 0.888 | -2.21 | -0.0816 (inactive) | -0.514 (inactive) | -0.604 (inactive)
OCCCC1=CC(C2CC2)N(Cc2cccc(OC(F)(F)F)c2)CC1 (centres undefined) | 0.0736 (inactive) | 0.492 | -1.76 | -4.21 (inactive) | -0.245 (inactive) | 0.143 (inactive)
CC=CC(O)C1C=CC2C(=O)N(C)C(=O)C2N1N(c1ccccc1)c1ccccc1 (centres undefined) | 0.212 (inactive) | 0.414 | 0.0212 | -0.125 (inactive) | 0.341 (inactive) | 0.365 (inactive)
COc1ccc([Si](C)(C)[C@H]2[C@H](CC(=O)N3CCC[C@H]3CO)O[C@@]3(C(=O)N(Cc4cccc(N5CCOC5=O)c4)c4ccccc43)[C@@H]2C)cc1 | 0.991 (inactive) | 0.672 | -1.42 | -4.71 (inactive) | 0.835 (inactive) | 0.936 (inactive)
COc1ccc(NC(=O)O[C@H]2[C@H](OC(=O)c3cc4ccccc4[nH]3)[C@@H](OC(=O)c3cc4ccccc4[nH]3)[C@@H](OC)O[C@@H]2CO)cc1 | 1.54 (inactive) | -0.135 | -2.16 | -3.86 (inactive) | -0.335 (inactive) | -0.331 (inactive)
Cc1ccc(S(=O)(=O)N2C[C@@H](C(=O)O)[C@H](Sc3ccccc3)C[C@H]2c2ccccc2)cc1 | 0.117 (inactive) | 0.779 | -0.0652 | -7 (inactive) | 0.442 (inactive) | 0.283 (inactive)
COC(=O)c1c2oc(c1C(=O)OC)C(=O)N[C@@H](C(C)C)Cn1cc(nn1)C1(CCCCC1)NC(=O)N[C@H](CO)CC2 | 0.0023 (inactive) | 0.0911 | 0.0538 | -0.587 (inactive) | 0.193 (inactive) | 0.284 (inactive)
